Bioassay records from PubChem BioAssay.
Most compounds without a hit are left out; they make up all but 3.1% or so of the library.
KAT2A inh: GCN5L2 (KAT2A) acetyltransferase inhibition. GCN5L2 HAT assay, ThioGlo1 CoA-SH fluorescence. AID 504327. actives 0.21% (n = 390,000). Q92830. Potency, µM (titrated, usually from 58.9 µM), usual class: inhibitors
Target sequence (Q92830 whole entry, looked up): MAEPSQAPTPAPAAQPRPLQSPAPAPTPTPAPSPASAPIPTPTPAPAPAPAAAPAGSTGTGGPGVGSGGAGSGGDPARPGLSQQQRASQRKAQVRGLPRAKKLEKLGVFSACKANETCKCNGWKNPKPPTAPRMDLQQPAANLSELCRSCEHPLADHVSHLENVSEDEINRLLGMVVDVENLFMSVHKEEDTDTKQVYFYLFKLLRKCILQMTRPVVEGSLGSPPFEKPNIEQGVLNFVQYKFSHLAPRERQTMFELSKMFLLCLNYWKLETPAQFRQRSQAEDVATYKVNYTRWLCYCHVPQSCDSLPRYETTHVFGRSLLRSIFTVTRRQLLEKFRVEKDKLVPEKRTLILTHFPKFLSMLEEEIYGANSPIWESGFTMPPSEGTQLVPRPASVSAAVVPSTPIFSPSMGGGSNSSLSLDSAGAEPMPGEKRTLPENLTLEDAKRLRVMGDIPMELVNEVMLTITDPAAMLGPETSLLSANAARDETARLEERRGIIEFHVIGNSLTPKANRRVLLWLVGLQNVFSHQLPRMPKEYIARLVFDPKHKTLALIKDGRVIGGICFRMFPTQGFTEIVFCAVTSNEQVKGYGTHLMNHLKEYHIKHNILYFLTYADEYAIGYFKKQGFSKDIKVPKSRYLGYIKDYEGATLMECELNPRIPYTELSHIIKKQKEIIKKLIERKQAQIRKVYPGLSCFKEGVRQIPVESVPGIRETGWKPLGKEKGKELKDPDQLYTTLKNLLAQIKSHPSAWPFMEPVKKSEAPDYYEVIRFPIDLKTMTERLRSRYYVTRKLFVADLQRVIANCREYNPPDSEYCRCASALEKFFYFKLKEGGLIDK
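Titration-based screen in which CoA formation is detected via maleimide probe ThioGlo1 (50uM) turning fluorescent on thiol reaction; substrates H3(1-25) 75uM and acetyl-CoA 70uM, GCN5L2 20nM, 20 min incubation at room temperature.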
PI4K2A block: blocks human PI4K2A kinase activity. Q9BTU6. actives 0.13% (n = 420,000). purified PI4K2A, ADP-Glo luminescence, 1 h; hits give low values. activity change, negative = inhibition, % at 76.9 µM; in the data active = activity change below about -50%; inconclusive = mostly about -30% to -49%
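ADP-Glo luminescence measured ADP generated by PI4K2A enzyme (4 ug/mL before mixing) with 1.2 mM PI substrate (pre-mix) and 300 microM ATP (pre-mix). Tris pH7.5 buffer with MgCl2, Triton X-100; 1 h reaction at ambient temperature.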
GLS inhibitor: glutaminase GLS (human) inhibition | Potency, µM (top dose mostly 45.5 µM), hits mostly inhibitors | actives 0.21% (n = 410,000) | GLS enzymatic activity, qHTS titration | O94925
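Coupled fluorescence readout: glutamate oxidase/HRP/Amplex Red detect glutamate formed by hKGA from L-glutamine (1 mM solution added). Buffer 45 mM KH2PO4 pH 8.2, 0.02% Tween-20; reads at t0 and 30 min RT.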
VDR inh: vitamin D3 receptor (human) inhibition; P11473; VDR-SRC2-3 peptide fluorescence polarization, 2 h; Potency, µM, hits mostly inhibitors; actives 0.93% (n = 400,000); AID 504847
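After 23 nl compound addition and a short centrifugation, plates sat for 2 hours at ambient temperature; polarization of fluorescence then indicated loss of VDR binding to peptide SRC2-3.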
PLK1 PBD block: inhibitors of human PLK1 polo-box domain binding | Plk1 PBD binding of FITC phosphopeptide, fluorescence polarization | Potency, µM, actives largely listed as inhibitors | actives 2.8% (n = 360,000) | AID 720504; note: series mostly up to about 57 µM; nearly all actives have a fitted effect of over 65% in size
Numbers stand for hits; - = inactive; ? = inconclusive; . = no result given; ! = not active in a repeat. Unless noted, calls come from the whole dose curve; as a rule, active = well fitted curve in the direction sought with a large enough effect; inconclusive = small, poorly fitted or top-dose-only effect, or another doubt; inactive = no such curve, though single readings can be large; an effect the other way counts as inactive or inconclusive.

SMILES | KAT2A inh | PI4K2A block | GLS inhibitor | VDR inh | PLK1 PBD block
CN1CCN(c2ccc(Cl)cc2NS(=O)(=O)c2ccccc2Cl)CC1 | - | - | - | - | 27µM
COc1c(C(C)(C)C)cc(S(=O)(=O)N2c3ccccc3C[C@H]2C)cc1C(C)(C)C | . | - | . | . | .
CC(C)CC(=O)N1CCN(C(=O)CCC2CCCC2)CC1 | - | - | - | - | 27µM
O=C(CCN1CCCCC1)Nc1cccc(Cl)c1 | - | - | - | - | 26.7µM
CCOC(=O)N1CCN(C(=O)C[C@H]2C(=O)N(CCCOC)C3=CCCC[C@@]32C(=O)OCC)CC1 | . | - | . | . | .
COC(=O)COc1ccc(C(C2C(=O)CC(C)(C)CC2=O)C2C(=O)CC(C)(C)CC2=O)cc1 | - | - | - | 50µM | ?
CCCC1CCC(C2=N/C(=C\c3ccc(OC)c(OC)c3)C(=O)O2)CC1 (centres undefined) | - | - | - | - | -
O=C(/C=C/Sc1ccccc1)c1ccccc1 | - | - | ? | - | 13.4µM
CCOc1ccccc1N(C)C(=O)CCS(=O)(=O)c1ccc2c(c1)NC(=O)CO2 | - | - | - | - | -
O=C(CSc1ncn[nH]1)c1ccccc1 | ? | - | - | ? | 23.8µM
CCCSC1=C(C#N)C(c2cccs2)CC(=O)N1 (centres undefined) | - | - | - | - | 23.8µM
COc1ccc(CCN2C(=O)NC(NC(C)=O)(C(F)(F)F)C2=O)cc1OC (centres undefined) | - | - | - | - | -
COc1cc(C(=O)Oc2c(Sc3ccc(C)cc3)c(C)nn2-c2ccccc2)cc(OC)c1OC | - | - | - | ? | .
Cc1ccc(Sc2c(C)nn(-c3ccccc3)c2OC(=O)CC(C)C)cc1 | - | - | - | 79µM | .
O=C1C(Cc2ccccc2)Nc2ncnc(N3CCc4ccccc4C3)c2N1Cc1ccccc1 (centres undefined) | - | - | - | - | 42µM
CCOc1cc(/C=N/Nc2nncc(-c3ccccc3)n2)ccc1O | - | - | - | - | 15µM
Cc1ccc(-c2nc3ccccc3o2)cc1NC(=O)c1cccc2c(Cl)cccc12 | - | - | - | - | .
CCN(CC)C(=O)CN1C(=O)C2CCCCN2C(=O)c2ccccc21 (centres undefined) | . | - | . | . | .
O=C(CSc1ncn[nH]1)c1ccco1 | - | - | - | - | 29.9µM
COc1ccc(CNc2ncnc3ccc(-c4ccccc4C#N)cc23)c(OC)c1 | - | . | . | - | .
CCOc1cc2[nH]c(=S)n(Cc3ccc(C(=O)NCC(OC)OC)cc3)c(=O)c2cc1OCC | - | - | . | - | -
COc1ccc(C(=O)ON=C(C)c2nccs2)cc1 | . | -66 | - | . | -
CCN(CC)CCCN1C(=O)C2=C(C1=O)C1N(C)c3ccccc3[C@@]13C[C@@H](CO)N(C(=O)CCC(=O)OC)C3=N2 (some centres undefined) | . | - | . | . | .
CC1(C)CC(=O)c2cnc(NC(=O)Cc3ccc(Cl)cc3)nc2C1 | - | - | - | - | 19µM
CSc1ccccc1NC(=O)c1ccccc1 | - | - | - | - | -
SMILES | KAT2A inh | PI4K2A block | GLS inhibitor | VDR inh | PLK1 PBD block
CCC(C(=O)Nc1cc(C(F)(F)F)ccc1Cl)n1nc(C)c2sc3ccccc3c2c1=O (centres undefined) | - | - | - | - | .
Nc1ccc(C(=O)OCC(O)CO)cc1 (centres undefined) | . | - | . | . | .
COc1ccc(N2CCN(CCCNC(=O)Cc3ccc(C(F)(F)F)cc3)CC2)cc1 | . | - | . | . | .
O=C1COc2ccc(C(=O)NC3CC3)cc2N1 | - | - | - | - | -
O=C1c2ccccc2C(=O)N1OS(=O)(=O)c1ccccc1 | - | . | . | . | .
c1ccc(CNc2cc(-c3ccoc3)ncn2)cc1 | - | . | . | 13µM | .
Nc1ccc(-c2cnc[nH]2)cc1[N+](=O)[O-] | - | -50.6 | - | - | -
COCCCNc1c2c3c(cccc3[nH]c1=O)C(=O)c1ccccc1-2 | ? | - | - | - | 0.38µM
COc1cccc(C(=O)Nc2sc3c(c2C(=O)O)CCCC3)c1 | ? | - | - | - | -
O=C1O/C(=C/c2ccccc2)c2ccccc21 | - | - | - | - | -
CC(C)C(NC(=O)c1cccnc1)C(=O)O (centres undefined) | - | - | - | 79µM | -
